This is part of a sample that, as a whole, favours compounds with a hit. Of some 83,000 tested, about 20% had one in any assay.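 The endpoint reported here, percent growth, reads 100 for growth as untreated, 0 for no net growth and -100 for all cells dead.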 Active and inactive are the calls of the source. Rule for the calls: active = growth percent below 10; inactive = the rest.
Legend:
Assay in all cases: NCI-60 one-dose screen, 48 h (100 = growth as untreated, 0 = no growth, -100 = all killed)
Details in all cases: 10 µM unless noted
SK-MEL-2 melanoma = test system: SK-MEL-2 melanoma
EKVX NSCLC = test system: EKVX NSCLC
SN12C renal = test system: SN12C renal
UO-31 renal = test system: UO-31 renal
TK-10 renal = test system: TK-10 renal
ACHN renal = test system: ACHN renal
CAKI-1 renal = test system: CAKI-1 renal
A498 renal = test system: A498 renal
CCRF-CEM leukemia = test system: CCRF-CEM leukemia
MOLT-4 leukemia = test system: MOLT-4 leukemia
RPMI-8226 leukemia = test system: RPMI-8226 leukemia
OVCAR-8 ovarian = test system: OVCAR-8 ovarian
OVCAR-5 ovarian = test system: OVCAR-5 ovarian
OVCAR-4 ovarian = test system: OVCAR-4 ovarian
SK-OV-3 ovarian = test system: SK-OV-3 ovarian
IGROV1 ovarian = test system: IGROV1 ovarian
OVCAR-3 ovarian = test system: OVCAR-3 ovarian
HS 578T breast = test system: HS 578T breast
NCI/ADR-RES ovarian = test system: NCI/ADR-RES ovarian

Measured: growth

Cc1cc(=O)oc2c1ccc1oc(C#N)c(C)c12
active: CCRF-CEM leukemia 6.77%
inactive: SK-MEL-2 melanoma 115% | EKVX NSCLC 93.7% | SN12C renal 101% | UO-31 renal 94.7% | TK-10 renal 89.2% | ACHN renal 103% | CAKI-1 renal 106% | A498 renal 75.1% | MOLT-4 leukemia 102% | RPMI-8226 leukemia 88.9% | OVCAR-8 ovarian 99.5% | OVCAR-5 ovarian 92.4% | OVCAR-4 ovarian 93.1% | SK-OV-3 ovarian 107% | IGROV1 ovarian 106% | OVCAR-3 ovarian 98.6% | HS 578T breast 91.2% | NCI/ADR-RES ovarian 96.2%

O=C(Nc1ccc(Cl)cc1)Nc1ccc(Cl)c(C(F)(F)F)c1
inactive: UO-31 renal 18.5% | TK-10 renal 18.1% | OVCAR-8 ovarian 19.9% | OVCAR-4 ovarian 30.6% | IGROV1 ovarian 29.8% | HS 578T breast 19.7%
active: SK-MEL-2 melanoma 3.63% | EKVX NSCLC -3.9% | SN12C renal 6.93% | ACHN renal 0.165% | CAKI-1 renal 8.5% | A498 renal -7.36% | CCRF-CEM leukemia -27.6% | MOLT-4 leukemia -9.08% | RPMI-8226 leukemia -32.9% | OVCAR-5 ovarian 1.37% | SK-OV-3 ovarian -27.1% | OVCAR-3 ovarian 4.12% | NCI/ADR-RES ovarian -37.1%

C#Cc1cccc(NC(=O)c2ccc(NC(=O)CCl)cc2)c1
active: SN12C renal -78.4% [8.25 µM] | UO-31 renal -99.2% [8.25 µM] | TK-10 renal -63.2% [8.25 µM] | ACHN renal -98.2% [8.25 µM] | CAKI-1 renal 9.54% [8.25 µM] | RPMI-8226 leukemia 2.29% [8.25 µM] | OVCAR-8 ovarian -13.8% [8.25 µM] | IGROV1 ovarian -55.5% [8.25 µM] | OVCAR-3 ovarian -85.8% [8.25 µM]
inactive: SK-MEL-2 melanoma 31.3% [8.25 µM] | EKVX NSCLC 104% [8.25 µM] | A498 renal 65% [8.25 µM] | CCRF-CEM leukemia 12.1% [8.25 µM] | MOLT-4 leukemia 14% [8.25 µM] | OVCAR-5 ovarian 40% [8.25 µM] | OVCAR-4 ovarian 17.1% [8.25 µM] | SK-OV-3 ovarian 77.3% [8.25 µM] | HS 578T breast 38.2% [8.25 µM] | NCI/ADR-RES ovarian 11.1% [8.25 µM]

C=C(C)[C@@H]1CC=C2c3sc(-c4ccc(C)cc4)nc3C[C@@H](C)[C@]2(C)C1
inactive: SK-MEL-2 melanoma 105% | EKVX NSCLC 95.1% | SN12C renal 98.8% | UO-31 renal 78% | TK-10 renal 113% | ACHN renal 102% | CAKI-1 renal 90.6% | A498 renal 106% | CCRF-CEM leukemia 99.4% | MOLT-4 leukemia 98% | RPMI-8226 leukemia 109% | OVCAR-8 ovarian 99.3% | OVCAR-5 ovarian 101% | OVCAR-4 ovarian 98.2% | SK-OV-3 ovarian 97.5% | IGROV1 ovarian 109% | OVCAR-3 ovarian 104% | HS 578T breast 100% | NCI/ADR-RES ovarian 106%

Nc1n[nH]c2cc(F)c([C@@H]3Nc4c(F)cc5[nH]ncc5c4[C@H]4C5CCC(C5)[C@@H]34)cc12 (stereo not given in full)
inactive: SK-MEL-2 melanoma 43.5% | EKVX NSCLC 63.2% | SN12C renal 17.3% | UO-31 renal 36.5% | TK-10 renal 76.3% | ACHN renal 24.4% | CCRF-CEM leukemia 17.8% | MOLT-4 leukemia 14.8% | OVCAR-8 ovarian 29.2% | OVCAR-5 ovarian 35.1% | OVCAR-4 ovarian 44.2% | SK-OV-3 ovarian 34% | IGROV1 ovarian 17.2% | HS 578T breast 26.8% | NCI/ADR-RES ovarian 11.8%
active: CAKI-1 renal 6.94% | A498 renal -38.9% | RPMI-8226 leukemia 5.57% | OVCAR-3 ovarian 8.71%

Cc1cc(C(=O)c2ccccc2)c(C)c2c1[nH]c1ccc(Cl)cc12
active: A498 renal -11.8% | CCRF-CEM leukemia 8.5% | RPMI-8226 leukemia -0.677% | OVCAR-3 ovarian -51% | NCI/ADR-RES ovarian 7.25%
inactive: SK-MEL-2 melanoma 52.1% | EKVX NSCLC 42.8% | SN12C renal 22.1% | UO-31 renal 25% | TK-10 renal 93.7% | ACHN renal 24.8% | CAKI-1 renal 24.7% | MOLT-4 leukemia 15.9% | OVCAR-8 ovarian 21.9% | OVCAR-5 ovarian 43.5% | OVCAR-4 ovarian 43.5% | SK-OV-3 ovarian 38% | IGROV1 ovarian 19.1% | HS 578T breast 33.2%

CN(c1ccccc1)c1ccc2c(c1)OCCC21CC1Nc1cnccc1C(=O)O (stereo not given)
inactive: SK-MEL-2 melanoma 97.5% | EKVX NSCLC 93.1% | SN12C renal 82.9% | UO-31 renal 87.4% | TK-10 renal 79.5% | ACHN renal 66.7% | CAKI-1 renal 76.3% | A498 renal 59.7% | CCRF-CEM leukemia 47.2% | MOLT-4 leukemia 45.8% | RPMI-8226 leukemia 82.6% | OVCAR-8 ovarian 54.9% | OVCAR-5 ovarian 96.2% | OVCAR-4 ovarian 75.3% | SK-OV-3 ovarian 69.1% | IGROV1 ovarian 75.1% | OVCAR-3 ovarian 77.1% | HS 578T breast 80.8% | NCI/ADR-RES ovarian 73.8%

COc1ccc(-c2nc3ccc4[nH]ncc4c3c3c2CCCC3)cc1B(O)O
inactive: SK-MEL-2 melanoma 56.1% | EKVX NSCLC 17.7% | SN12C renal 52% | UO-31 renal 33.7% | TK-10 renal 49.5% | ACHN renal 20.9% | CCRF-CEM leukemia 46.8% | MOLT-4 leukemia 48.8% | RPMI-8226 leukemia 47.6% | OVCAR-8 ovarian 56.4% | OVCAR-5 ovarian 90.5% | OVCAR-4 ovarian 74.8% | SK-OV-3 ovarian 14.4% | IGROV1 ovarian 35.6% | OVCAR-3 ovarian 94.8% | NCI/ADR-RES ovarian 71.2%
active: CAKI-1 renal -1.55% | A498 renal 8.27% | HS 578T breast 0.224%

COc1cccc(-c2nc3sccn3c2-c2ccnc(NCCNS(=O)(=O)c3cccc(F)c3)c2)c1
inactive: SK-MEL-2 melanoma 40.8% | EKVX NSCLC 38.5% | SN12C renal 27.6% | TK-10 renal 51.4% | ACHN renal 20.5% | CAKI-1 renal 21.3% | A498 renal 36.6% | CCRF-CEM leukemia 16.5% | MOLT-4 leukemia 20.2% | OVCAR-8 ovarian 12.7% | OVCAR-5 ovarian 71.4% | OVCAR-4 ovarian 21.5% | SK-OV-3 ovarian 45.9% | IGROV1 ovarian 31.6% | OVCAR-3 ovarian 36.7% | HS 578T breast 27.9% | NCI/ADR-RES ovarian 12.6%
active: UO-31 renal 6.44% | RPMI-8226 leukemia -25.3%

COc1cccc(/C=C/C(=O)c2c(C)nc3ccccc3c2/C=C/c2ccc(C)cc2)c1OC
active: RPMI-8226 leukemia 8.55%
inactive: SK-MEL-2 melanoma 77.2% | EKVX NSCLC 80.8% | SN12C renal 52.1% | UO-31 renal 54.3% | TK-10 renal 118% | ACHN renal 52.9% | CAKI-1 renal 57% | A498 renal 73.8% | CCRF-CEM leukemia 16.6% | MOLT-4 leukemia 11.3% | OVCAR-8 ovarian 49.6% | OVCAR-5 ovarian 67.5% | OVCAR-4 ovarian 56.6% | SK-OV-3 ovarian 84.8% | IGROV1 ovarian 36.4% | OVCAR-3 ovarian 52.4% | HS 578T breast 68.3% | NCI/ADR-RES ovarian 40.6%

COc1ccc(OC)c(-c2c(C#N)c(-c3ccc(Cl)cc3)nc3c2c(-c2ccccc2)nn3-c2ccccc2)c1
inactive: SK-MEL-2 melanoma 102% | EKVX NSCLC 102% | SN12C renal 95% | UO-31 renal 81.4% | TK-10 renal 103% | ACHN renal 102% | CAKI-1 renal 67.9% | A498 renal 113% | CCRF-CEM leukemia 98.8% | MOLT-4 leukemia 86.1% | RPMI-8226 leukemia 95.8% | OVCAR-8 ovarian 101% | OVCAR-5 ovarian 101% | OVCAR-4 ovarian 102% | SK-OV-3 ovarian 100% | IGROV1 ovarian 108% | OVCAR-3 ovarian 107% | HS 578T breast 100% | NCI/ADR-RES ovarian 99.6%

CC1=C([Se]CC(OC(=O)[C@@H](CO)NC(=O)OC(C)(C)C)C(=O)NC(C)(C)C)C(=O)c2ccccc2C1=O (stereo not given in full)
active: SK-MEL-2 melanoma -79.1% | EKVX NSCLC -56% | SN12C renal -100% | UO-31 renal -100% | TK-10 renal -100% | ACHN renal -100% | CAKI-1 renal -73.2% | A498 renal 7.64% | CCRF-CEM leukemia -29% | MOLT-4 leukemia -31.6% | RPMI-8226 leukemia -33.7% | OVCAR-8 ovarian -84.9% | OVCAR-5 ovarian -100% | OVCAR-4 ovarian -100% | SK-OV-3 ovarian -100% | IGROV1 ovarian -100% | OVCAR-3 ovarian -100% | HS 578T breast -37.1% | NCI/ADR-RES ovarian -94.7%

CC1=C(SCCC(=O)OC(C[Se]C2=C(C)C(=O)c3ccccc3C2=O)C(=O)NCCCCCC(=O)OCc2ccccc2)C(=O)c2ccccc2C1=O (stereo not given)
inactive: SK-MEL-2 melanoma 23.3% | EKVX NSCLC 55.8% | SN12C renal 38.4% | UO-31 renal 25.3% | TK-10 renal 114% | ACHN renal 36.4% | CAKI-1 renal 90.8% | A498 renal 70.8% | CCRF-CEM leukemia 10.8% | MOLT-4 leukemia 10.9% | RPMI-8226 leukemia 30.2% | OVCAR-8 ovarian 39% | OVCAR-5 ovarian 44.6% | OVCAR-4 ovarian 53.2% | SK-OV-3 ovarian 32.7% | IGROV1 ovarian 25% | OVCAR-3 ovarian 21% | HS 578T breast 34% | NCI/ADR-RES ovarian 21.1%

CCN(CC)CCCC(C)Nc1c2ccc(Cl)cc2nc2ccc(O)cc12 (stereo not given)
active: MOLT-4 leukemia 7.11%
inactive: SK-MEL-2 melanoma 52.6% | EKVX NSCLC 48.6% | SN12C renal 30.8% | UO-31 renal 34.4% | TK-10 renal 55% | ACHN renal 24.2% | CAKI-1 renal 70.9% | A498 renal 90.7% | CCRF-CEM leukemia 48.3% | RPMI-8226 leukemia 21.8% | OVCAR-8 ovarian 30.1% | OVCAR-5 ovarian 74.3% | OVCAR-4 ovarian 24.6% | SK-OV-3 ovarian 58.1% | IGROV1 ovarian 53.8% | OVCAR-3 ovarian 54.8% | HS 578T breast 58% | NCI/ADR-RES ovarian 77.3%

COc1ccc(/C=C/c2c(C(=O)/C=C/c3cccs3)c(C)nc3ccccc23)cc1
inactive: SK-MEL-2 melanoma 89.6% | EKVX NSCLC 84.8% | SN12C renal 79.1% | UO-31 renal 56.4% | TK-10 renal 116% | ACHN renal 82.2% | CAKI-1 renal 57.2% | A498 renal 53.3% | CCRF-CEM leukemia 64.5% | MOLT-4 leukemia 60.1% | RPMI-8226 leukemia 56.6% | OVCAR-8 ovarian 77% | OVCAR-5 ovarian 97% | OVCAR-4 ovarian 68.7% | SK-OV-3 ovarian 79.7% | IGROV1 ovarian 46% | OVCAR-3 ovarian 83.6% | HS 578T breast 84.1% | NCI/ADR-RES ovarian 74.1%
